Assay outcomes deposited in PubChem by National Center for Advancing Translational Sciences (NCATS).
Compounds with a hit are over-represented: about 17% of the library has one in this group of screens.
HT1080NT lethal – kills 2HG-producing HT-1080-NT fibrosarcoma cells; Potency, µM (highest dose often 46.1 µM), inactives show at the highest dose activity, negative = less viability, usual class: cytotoxic; AID 686970; hit rate 1.6% among 360,000; HT-1080-NT fibrosarcoma viability, CellTiter-Glo ATP luminescence, 48 h;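 also: NT is the 2HG producing partner of a matched IDH1 knockdown line; 0% = DMSO-treated cells and -100% = media-only wells without cells; nearly all actives have a fitted effect of over 55% in size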
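HT-1080-NT fibrosarcoma cells (2HG-overproducing), 750 cells/well in RPMI with 5% FBS, dosed after 2 h and incubated 48 h at 37C. CellTiter-Glo luminescence normalized to DMSO and no-cell wells; concentration-response curves fitted and classed.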
HT1080 IDH1KD tx – kills HT-1080 cells with IDH1 knockdown. hit rate 2% among 360,000. AID 686971. HT-1080 IDH1 knockdown viability, ATP luminescence, 48 h. Potency, µM (titrated, usually from 46.1 µM), without a hit: at the top dose activity, negative = toxicity, actives largely listed as cytotoxic;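 also: 0% = DMSO wells and -100% = cell-free medium wells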
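After a 2 h attachment period, IDH1KD HT-1080 cells took pin-transferred compound for 48 h at 37 °C; ATP-based luminescence after 10 min room-temperature reagent incubation reported viability.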
HepG2 tox – kills HepG2 cells in TGF-b inhibitor counter-screen; HepG2 CAGA-GFP viability, ATP luminescence, 18 h; hit rate 0.76% among 410,000; AID 588856; Potency, µM (highest dose often 46.1 µM), for inactives: at the top dose activity change, negative = cytotoxicity, usual class: cytotoxic
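CellTiter-Glo luminescence gave cytotoxicity after 18 hours at 37 degrees C. The cells were HepG2 CAGA-GFP in 1% FBS DMEM, stimulated with 500 pg/mL TGF-beta after compound addition. %Activity was normalised to no-cell wells (complete cell-killing) and DMSO (no toxicity), and curves were fitted and classified.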
TGFb SMAD3 inh – blocks TGF-b signaling; HepG2 CAGA-GFP TGF-b/SMAD3 reporter, GFP fluorescence, 18 h; TGF-beta stimulated, 500 pg/mL final; Potency, µM (doses to about 46.1 µM), for the others: top-dose activity, negative = inhibition, usual class: inhibitors; hit rate 1.2% among 410,000; also: % is scaled to controls: 0 for no effect and ±100 for the full control effect; nearly all actives have a fitted effect of over 65% in size
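HEPG2 CAGA-GFP cells (1000/well, DMEM with 1% FBS) were pre-incubated 2 h at 37 degrees C, given compound by pin tool, then stimulated with TGF-beta at 500 pg/mL final for 18 h before per-cell GFP fluorescence imaging.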
TDP1 cell CPT – growth inhibition of DT40 Tdp1-/-;hTDP1 cells with camptothecin (screen for TDP1 inhibitors). chicken DT40 Tdp1-/-;hTDP1 cells + 20 nM CPT, ATP luminescence, 48 h. Potency, µM (highest dose often 46.2 µM), inactives show at the top dose activity change, negative = growth inhibition, actives largely listed as inhibitors. hit rate 12% among 420,000. AID 686979; also: % is scaled to controls: 0 for no effect and ±100 for the full control effect; nearly all actives have a fitted effect of over 55% in size
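Chicken DT40 Tdp1-/- cells stably complemented with human TDP1 were seeded at 400 cells/well in medium containing 20 nM camptothecin, exposed to pin-transferred compounds, and grown at 37 °C for at least 48 hr. Viability was read as ATP luminescence.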
TDP1 cell noCPT – qHTS for Inhibitors of human tyrosyl-DNA phosphodiesterase 1 (TDP1): qHTS in cells in absence of CPT. DT40 Tdp1-/- hTDP1 cells, no CPT, ATP luminescence, 48 h. Potency, µM (highest dose often 46.2 µM), for inactives: top-dose activity change, negative = growth inhibition, hits mostly inhibitors. hit rate 15% among 420,000. AID 686978, 2013; also: % is scaled to controls: 0 for no effect and ±100 for the full control effect; nearly all actives have a fitted effect of over 55% in size
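Seeded 400 DT40-hTDP1 cells/well (vehicle DMSO, no 20 nM CPT); pinned compounds; ≥48 hr at 37 °C; CellTiter-Glo luminescence as viability measure.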
An asterisk follows results filed as active; ? = inconclusive; / = not tested or not shown; ! = not active in a repeat; [ ] = remark or other dose. Calls follow the shape of the dose curve; as a rule, active = well fitted curve in the direction sought with a large enough effect; inconclusive = small, poorly fitted or top-dose-only effect, or another doubt; inactive = no such curve, though single readings can be large; an effect the other way counts as inactive or inconclusive. Potency is read from the fitted curve at half-maximal effect.

SMILES	HT1080NT lethal	HT1080 IDH1KD tx	HepG2 tox	TGFb SMAD3 inh	TDP1 cell CPT	TDP1 cell noCPT
CCOC(=O)[C@@H]1[C@H]2COc3cc(OC)ccc3[C@@H]2N2C(=O)N(c3ccc(Cl)cc3)C(=O)[C@@]12C	-0.6%	1.4%	-4.1%	-7.4%	?	?
COc1ccc(NC(=O)/C=C/c2c(Cl)nc3ccccn23)cc1	17.6%	12.6%	-2.8%	-6.7%	-9.6%	-27.3%
CN(C(=O)CN1C(=O)/C(=C/c2ccccc2F)SC1=S)C1CCS(=O)(=O)C1 (stereo not drawn)	-3.5%	10.5%	-18.7%	1.9%	18.4µM*	?
CCC(CO)Oc1cc(NCc2cccc(C(F)(F)F)c2)c2ncn(C(C)C)c2c1 (stereo not drawn)	8.7%	-2.1%	-18.4%	?	16.4µM*	?
CC(C)Cn1c(N)c(C(=O)COC(=O)c2cccc(F)c2)c(=O)n(C)c1=O	-1.5%	-6.5%	-5.9%	-1.0%	?	?
COCCNC(=O)C1(C)CCN(C(=O)C2(c3ccc(Cl)cc3)CCCC2)C1 (stereo not drawn)	15.5%	15.3%	-1.1%	18.3%	-10.7%	-18.3%
Cc1ccccc1N=C(N)Nc1ccccc1C	-9.0%	-1.9%	4.9%	21.4%	26.6µM*!	?
O=C(CN1C(=O)CCSc2ccc(S(=O)(=O)N3CCCC3)cc21)Nc1cccc(Cl)c1	/	/	-21.8%	?	23.1µM*	?
COc1cccc(NC(=O)CN(C)C(=O)c2cc(-c3cccc(Br)c3)nc3ccccc23)c1	?	-25.7%	9.2%	?	?	16.4µM*
CC(C)(C)NC(=O)CCCCCCCC(=O)NC(C)(C)C	0.3%	-0.5%	-8.6%	1.0%	-3.4%	-4.9%
CCOc1cc(Br)ccc1S(=O)(=O)N1CCC(C(N)=O)CC1	-2.2%	0.9%	-29.1%	-5.1%	-15.8%	-17.8%
Cc1ccc(SCc2[nH]nc3c2C2(C(=O)N(C)c4ccccc42)C(C#N)=C(N)O3)cc1 (stereo not drawn)	14.6µM*	?	14.0%	-21.8%	-10.4%	?
CN1CCN(c2oc(-c3ccccc3)nc2S(=O)(=O)c2ccc(Br)cc2)CC1	-18.6%	-5.4%	-27.4%	-20.3%	16.4µM*	?
O=C(OCc1cn([C@H]2C[C@H](c3ccc(Cl)cc3)N(CC3CCCCC3)C[C@@H]2O)nn1)c1ccccc1	5.1%	-1.2%	-7.8%	12.1%	-14.1%	-25.7%
Cc1cc(N2CCN(C(=O)c3ccco3)CC2)n2nc(-c3cccc(F)c3)cc2n1	2.3%	5.9%	-0.3%	11.5%	?	?
CC1CN(C)C(C)c2c1oc1ccc(N)cc21 (stereo not drawn)	-13.8%	-7.7%	-23.5%	-2.7%	?	10.3µM*
O=[N+]([O-])c1ccc(Sc2n[nH]c(-c3ccc(Cl)cc3Cl)n2)nc1	?	?	-22.6%	-0.2%	-23.4%	-27.3%
CCCCN1C(=O)C(=O)N(CC(=O)c2cc(C)n(-c3cc(C)on3)c2C)C1=O	3.2%	-0.9%	-8.6%	-4.2%	-8.0%	8.7%
CCOC(=O)CSc1cc(CSc2ccccc2)nc(-c2ccccc2)n1	0.0%	-4.0%	1.5%	?	-20.1%	?
Cc1ccc(C)c(N2CCN(C(=O)c3cc4c(=O)n(Cc5cccnc5)ccc4nc3C)CC2)c1	/	/	-43.3%	?	23.1µM*	?
COc1ccc(N(Cc2cccs2)C(=O)c2ccc(Br)o2)cc1	/	/	-4.2%	-50.1%	14.6µM*	18.4µM*
COc1cc(/C=C2\SC(=S)N(CCC(=O)Nc3ccccc3)C2=O)cc(OC)c1OC	?	?	15.7%	23.0%	?	?
COc1ccc(C(=O)/C=C/c2ccccc2F)c(OC(=O)c2ccc([N+](=O)[O-])cc2)c1	-4.6%	-29.0%	-3.5%	-15.6%	23.1µM*	13µM*
C[C@H](NC(=O)c1nc[nH]c1C(=O)N1CCN(c2ccccc2)CC1)C(=O)OCc1ccccc1	-2.2%	-0.2%	-25.3%	-20.0%	18.4µM*	?
COCCNC(=O)c1cccc2c(-c3ccnn3C)coc12	4.8%	0.6%	-8.3%	9.1%	?	?
SMILES	HT1080NT lethal	HT1080 IDH1KD tx	HepG2 tox	TGFb SMAD3 inh	TDP1 cell CPT	TDP1 cell noCPT
C/C=C1\COC(C(=O)NCc2ccccn2)(C(F)(F)F)C=C1C=C(C)C (stereo not drawn)	/	/	-24.0%	-6.5%	/	/
Cc1ccc([N+](=O)[O-])cc1NC(=O)C(Sc1ccccc1)c1ccccc1 (stereo not drawn)	-2.3%	2.7%	1.9%	-10.0%	?	16.4µM*
Clc1ccc(CSc2nc(NCCc3ccccc3)c3ccccc3n2)cc1	/	/	-1.8%	0.0%	9.2µM*	6.51µM*
COc1cccc(-c2nc(SCC(=O)NC3CCCC3)c(-c3ccccc3)[nH]2)c1	/	/	-21.5%	?	?	?
COC(=O)CSc1cc(C)nc2ccc(OC)cc12	18.7%	3.7%	-3.6%	3.7%	-3.9%	-11.5%
Cc1ccc(NC(=O)C2CCN(S(=O)(=O)c3cccc4nsnc34)CC2)cc1	/	/	-5.8%	?	-12.5%	?
Cc1ccc(N2C(=O)CC(Sc3nc4ccccc4o3)C2=O)cc1Cl (stereo not drawn)	-0.1%	-0.2%	-37.3%	0.0%	4.11µM*	3.26µM*
Cc1onc(-c2ccccc2)c1C(=O)N/N=C/c1cc2c(cc1Cl)OCO2	1.4%	-4.6%	-16.2%	-27.9%	?	?
Fc1ccccc1N1CC(c2ccccc2)C(c2cccs2)=N1 (stereo not drawn)	-16.9%	?	-33.9%	?	-4.7%	?
COCCNC(=O)c1ccc(Cn2c(SCC(=O)NC(C)C)nc3ccccc3c2=O)cc1	/	/	-19.4%	3.8%	?	-16.9%
Cc1ccc(OCC(=O)Nc2ccc([N+](=O)[O-])cc2)cc1	5.2%	6.2%	30.6%	-0.4%	-3.9%	4.9%
CSc1nc(C(=O)NCc2nc(-c3cccc(NC(=O)c4ccccn4)c3)oc2C)cs1	/	/	/	/	9.6%[9.04 µM]	?
CCOC(=O)CSc1nc2cc3c(cc2c(=O)n1CCCC(=O)NCCc1ccc(OC)c(OC)c1)OCO3	/	/	4.1%	-3.7%	?	13µM*
CC(C)c1nc2oc3c(NCC4CCCO4)ncnc3c2c2c1COC(C)(C)C2 (stereo not drawn)	0.6%	-1.8%	-3.0%	-8.6%	?	14.6µM*
